Results filed as inconclusive are left out. Entries that show only a call come without a potency. Calls of active or inactive are those of the source. Calls follow the shape of the dose curve; as a rule, active = well fitted curve in either direction with a large enough effect; inconclusive = small, poorly fitted or top-dose-only effect; inactive = no such curve, though single readings can be large or run the other way.
Target: Lysosomal alpha-glucosidase (Homo sapiens) (UniProt P10253)
Assay: Confirmation of Inhibitors and Activators of Human alpha-Glucosidase From Spleen Homogenate;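 as to potency: fluorescence of 4-methylumbelliferone released from a fluorogenic glucopyranoside substrate at pH 5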
Settings: alpha-glucosidase enzyme activity; series mostly up to 60.5 µM
Procedure, shortened: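 Fluorogenic assay using human spleen homogenate (1 ug) as enzyme source with 1 mM 4-methylumbelliferyl-alpha-D-glucopyranoside, pH 5.0 citrate buffer, 40 min at 37 C. 4-MU read (Ex 365/Em 440) after NaOH/glycine stop; AC50 from Hill fits.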
Potency is read from the fitted curve at half-maximal effect.

SMILES	Potency
COc1cccc(CCn2c(N)cc(=O)[nH]c2=S)c1OC	inactive
Cn1cnc2c(NCc3ccccc3)nc(NCCO)nc21	inactive
CCC(=O)N1CCN(c2ccc(Cl)cc2NC(=O)c2ccc(N3CCCC3)c([N+](=O)[O-])c2)CC1	inactive
CNc1ncnc2c1ncn2[C@H]1C[C@H](OP(=O)(O)O)[C@@H](COP(=O)(O)O)O1	inactive
CC(=O)c1ccc(N2CCN(S(=O)(=O)c3ccc4c(c3)n(C)c(=O)n4C)CC2)cc1	inactive
COC(=O)c1cc(OC)c(OC)cc1NC(=O)CCCCCN1C(=O)CCC1=O	inactive
CCCN1CNc2c(c(=O)[nH]c(=S)n2CCc2ccc(OC)cc2OC)C1	15.8 µM (active)
C(=C/c1nccc2c1[nH]c1ccccc12)/c1ccc2c(c1)OCO2	inactive
O=S(=O)(c1ccccc1Br)N1CCOCC1	inactive
CC(=O)c1ccc(N2CCN(C(=O)c3ccc4c(c3)CC(=O)N4)CC2)cc1	inactive
CCCN1CNc2c(c(=O)[nH]c(=S)n2CCc2cc(Cl)cc(Cl)c2)C1	7.94 µM (active)
COc1cccc2cc(-c3nc4c(s3)CCc3ccccc3-4)c(=O)oc12	inactive
CCOC(=O)c1c(-c2ccc(-c3ccccc3)cc2)csc1NC(=O)CCN1CCOCC1	inactive
COCCNS(=O)(=O)c1ccc2c(c1)n(C)c(=O)n2C	inactive
O=C(CSc1ncc(C(F)(F)F)cc1Cl)N1CCN(S(=O)(=O)c2ccccc2)CC1	inactive
Clc1ccc(-c2ccnc(Oc3cc(Cl)ccc3Cl)n2)cc1	inactive
COC(=O)c1ccccc1S(=O)(=O)N1CCOCC1	inactive
O=C1Cc2cc(S(=O)(=O)N3CCN(c4ccc(CO)cc4)CC3)ccc2N1	25.9 µM [inhibitor] (active)

SMILES	Potency
Cc1ccc(N=Nc2c(N)nn(-c3ccccc3)c2N)cc1	inactive
O=S(=O)(c1ccccc1)N1CCN(Cc2ccccc2)CC1	inactive
CCCCN1C[C@H](O)[C@@H](O)[C@H](O)[C@H]1CO	inactive
O=C(c1ccc2ccccc2c1)N1CCN(S(=O)(=O)c2ccccc2)CC1	inactive
COc1ccc(CCn2cc(C#N)c(=O)[nH]c2=O)cc1OC	inactive
CN(C)N=C1c2cc(S(=O)(=O)N3CCOCC3)ccc2-c2ccc(S(=O)(=O)N3CCOCC3)cc21	inactive
CCOC(=O)c1cc2c(=O)n3cccc(C)c3nc2n(CCCOC)c1=NC(=O)c1cccnc1	inactive
Cn1c(N)c(S(=O)(=O)c2ccc(Br)cc2)c2nc3ccccc3nc21	inactive
c1csc(-c2nc(NCC3CCCO3)c3ccccc3n2)c1 (stereo unspecified)	inactive
O=C(O)c1c[nH]c2ccc(S(=O)(=O)N3CCOCC3)cc12	inactive
COc1ccc(CCn2c(=S)[nH]c(=O)c3nccnc32)cc1OC	inactive
NC(=O)NN=C1c2cc(S(=O)(=O)N3CCOCC3)ccc2-c2ccc(S(=O)(=O)N3CCOCC3)cc21	inactive
NC(=S)NN=C1c2cc(S(=O)(=O)N3CCOCC3)ccc2-c2ccc(S(=O)(=O)N3CCOCC3)cc21	inactive
Cc1ccc(S(=O)(=O)N(C)C)cc1NC(=O)COC(=O)Cc1ccc(Br)cc1	inactive
CC(=O)c1ccc(N2CCN(S(=O)(=O)c3ccc4[nH]c(=O)oc4c3)CC2)cc1	inactive
OCC(CO)NC1C[C@](O)(CO)[C@@H](O)[C@H](O)[C@H]1O (stereo partly specified)	inactive
CN1c2ccccc2-c2nc3ccccc3n2C1c1ccccn1 (stereo unspecified)	14.1 µM (active)
Cc1cccc(-n2c(N)cc(=O)[nH]c2=S)c1C	inactive

From PubChem BioAssay AID2113 (National Center for Advancing Translational Sciences (NCATS), 2009)
